Tgondii IFNg = T. gondii growth inhibition with IFN-gamma, primary screen, cell-based; Toxoplasma gondii growth in IFN-gamma-treated host cells; active compounds read low; activity change, negative = inhibition, % (test concentration not listed); actives 3.8% (n = 69,000); AID 1259416, 2018; in the data active means activity change below about -70%, passing the limit was not always enough;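 further: host cells are HeLa cells infected with Toxoplasma gondii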
Starred values were filed as active, the others as inactive. Shown is part of a subset that was picked to be rich in hits.

`CC(=O)N1CCCCC12CCNC2` (stereo not drawn) gave Tgondii IFNg -2.
Screening c1ccc(CN2CC[C@H]3[C@@H]2CCN3Cc2cccs2)nc1 returned Tgondii IFNg -14.
For CN(C)C(=O)CN1CCC2C1CC(=O)N2Cc1cccnc1 (stereo not drawn) the results were Tgondii IFNg 6.
Screening Fc1cnc(N2CCN(CC3CC3)c3ncccc3C2)nc1 returned Tgondii IFNg inactive.
CCOC(=O)CNC(=O)c1cc2cccnc2n(Cc2ccccc2)c1=O was read as Tgondii IFNg -1.
For COCCN1CCN(Cc2nccs2)Cc2cccnc21 the results were Tgondii IFNg 204.
`COCCN1CCc2c(CNc3ncccn3)cncc2C1` gave Tgondii IFNg 11.
Screening CCc1ccc(NC(=O)c2cc3cccnc3n(Cc3ccccc3)c2=O)cc1 returned Tgondii IFNg 54.
Screening C=CCN1CC[C@@H]2[C@@H]1CCN2c1ncc(F)cn1 returned Tgondii IFNg 3.
O=C(Nc1ccc(Br)cc1)c1cc2cccnc2n(Cc2ccccc2F)c1=O was read as Tgondii IFNg 63.
Screening COCCN1CCN(Cc2nccn2C)Cc2cccnc21 returned Tgondii IFNg -26.
CN1CC(=O)N(c2cccnc2)CC12CCNC2 (stereo not drawn) was read as Tgondii IFNg -19.
Screening C1CCN(CC2COC3(CNCCOC3)C2)C1 (stereo not drawn) returned Tgondii IFNg 84.
Screening CN1CCc2c(COCC(=O)N3CCCC3)cncc2C1 returned Tgondii IFNg 0.
For C=CCN1CC[C@H]2[C@@H]1CCN2C(=O)c1cc(C)on1 the results were Tgondii IFNg 19.
Screening CCc1cc2c(cc1-c1csc(-c3snnc3C)n1)C(C)(C)CCC2(C)C returned Tgondii IFNg -15.
`CCN1C[C@]23CNC[C@@H](C[C@H]2S1(=O)=O)O3` gave Tgondii IFNg 26.
Screening COCC1CCC2(CCN(c3ncccn3)CC2)N1CC1CC1 (stereo not drawn) returned Tgondii IFNg 39.
Screening C=CCN1CC[C@@H]2[C@@H]1CCN2C(=O)c1cncc(C)c1 returned Tgondii IFNg -98*.
Screening CN(C)CCNC(=O)c1cc2cccnc2n(Cc2ccc(F)cc2)c1=O returned Tgondii IFNg -40.
O=C(NC1CCCCC1)c1cc2cccnc2n(Cc2ccccc2F)c1=O was read as Tgondii IFNg 81.
Screening Cc1cccc(CN2C(=O)C[C@H]3[C@H]2CCN3Cc2cccs2)n1 returned Tgondii IFNg -93*.
Screening CN(C)C(=O)CN1CC2CONC2C1 (stereo not drawn) returned Tgondii IFNg -7.
`O=C(NC(=O)c1c(F)cccc1F)Nc1cc(Cl)c(OC(F)(F)C(F)C(F)(F)F)cc1Cl` (stereo not drawn) gave Tgondii IFNg -76*.
Cc1ccc(CN2CCN3CC(OCc4ccccn4)CC3C2)s1 (stereo not drawn) was read as Tgondii IFNg 2.
Fc1cnc(N2CCC3(CC2)CNCc2ccccc23)nc1 was read as Tgondii IFNg -84*.
`C=CCN1CCN(c2ncc(F)cn2)Cc2ccc(C)nc21` gave Tgondii IFNg 37.
CN(C)C(=O)CN1CC2CCC1C2Oc1ccccn1 (stereo not drawn) was read as Tgondii IFNg 74.
OCCN1CCOC2C(Cn3ccnc3)CCC21 (stereo not drawn) was read as Tgondii IFNg 2.

High-throughput results from PubChem.
